The source of these data is PubChem BioAssay (NCI).

Compounds without any hit were thinned out: in the full panel of roughly 83,000, 20% have a hit.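 Note: values are percent growth. 100 is the growth of untreated cells, values between 100 and 0 indicate rising inhibition; between -100 and 0 indicates cell death.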 Values without a mark were called inactive. The source made the active and inactive calls. The calls were made as follows: active = growth percent below 10; inactive = the rest.

The first experiment relates to SK-MEL-5 melanoma. The experiment is described as follows: NCI-60 one-dose screen, 48 h (100 = growth as untreated, 0 = no growth, -100 = all killed). Conditions: 10 µM unless noted.
Consider `c1ccc(Nc2ccccn2)cc1`, for which the growth is 106%. As to `COc1ccc(OC)c(Cn2cc3c(c2)-c2oncc2CC3)c1`, the growth is 20%. Same read-out and setting: to `O=C1C(=O)c2ccccc2C(O)=C1CCCc1ccc(C2CCCC2)cc1` belongs 15.6%; to `CCCOC(=O)c1c(C)n(C)c2scc[n+]12`, 102%. Still for that read-out and setting: to `COc1cc(-c2nc3c(c(C)nc4c3nnn4-c3ccccc3)c(=O)o2)cc(OC)c1OC` belongs 106%. On the same count and under the same terms, to `COC(=O)Nc1nc2ccc(C(=O)c3ccccc3N(C)C3COC3)cc2[nH]1` belongs 22.6%; to `COc1cc(Cn2ccc3c2-c2oncc2CC3)cc(OC)c1`, 13.9%; to `c1ccc(Nc2ncc3c(n2)-c2cccn2CC3)cc1`, 67%. Take `N=c1c2c(=O)n3c(nc2nc2sc4ccc(Cl)cc4n12)-c1ccccc1Sc1ccccc1-3`: the growth was -2.17% (active). The same measure, in the same setting: to `NC(=O)CC(NC(=O)COc1ccc(Cl)cc1Cl)C(=O)O` (stereo not drawn) belongs 98.8%.

As to `C=C(C)[C@@H]1CC[C@]2(COC(=O)c3ccccc3C(=O)O)CC[C@]3(C)[C@H](CC[C@@H]4[C@@]5(C)CCCNC(C)(C)[C@@H]5CC[C@]43C)[C@@H]12`, the growth is 46.2%.

As to `C/C=C(/C)C(=O)OC1C=C(CO)C(=O)C(OC(=O)/C(C)=C\C)C1C(C)C` (stereo not drawn), the growth was -99.3% (active). Take `CC(=O)OC1CC2C3CCC4C[C@@H](NC(=O)C=C(C)C)CC[C@]4(C)C3CC[C@]2(C)[C@H]1C(C)N(C)C` (stereo partly drawn): the growth was -95.2% (active). Regarding `CC(=O)/C(=C/c1ccc(-c2ccccc2)cc1)C(=O)c1ccccc1`, the growth is 87.3%.

The next experiment has as its system UACC-62 melanoma. Described as above. Conditions: 10 µM unless noted.
Consider `Nc1ccc(S(=O)(=O)c2ccc(NO)cc2)cc1`, for which the growth was 115%. Still for that read-out and setting: in the case of `COc1cc(NC(C)CCCN)c2nccc(C)c2c1OC` (stereo not drawn) it was 97.2%. Regarding `CCCC(=O)NNc1[nH]c(-c2cc(OC)c(OC)c(OC)c2)cc1C(=O)OCC`, the growth is 102%. Consider `CC(C)OC(=O)c1ccc2n1CCCc1cnc(Nc3ccccc3)nc1-2`, for which the growth was 64.7%. On to `COC(=O)c1ccc2[nH]c(O)c(C(=Nc3ccc(N(C)C(=O)CN4CCN(C)CC4)cc3)c3ccc(OC)cc3)c2c1`, for which the growth is 39.2%. For `CC(=O)c1cc(Nc2cc(C)nc(N)n2)cc(C(C)=O)c1`, the growth is 93.7%. As for `CCOC(=O)C1=C(C(F)(F)F)NC(=S)NC1CN1C(=O)c2ccccc2C1=O` (stereo not drawn), the growth was 101%. On to `CC(C)OC(=O)[C@H](C)N[P@@](=O)(OC[C@@]1(C)O[C@@H](n2cc(F)c(N)nc2=O)C[C@@H]1O[P@](=O)(N[C@@H](C)C(=O)OC(C)C)Oc1ccccc1)Oc1ccccc1`, for which the growth is 99.3%. For `COc1ccc(Cn2cc3c(c2-c2ccccc2)CCc2cnoc2-3)cc1OC`, the growth is 48.7%. Same read-out and setting: in the case of `CC1C(=O)CCCC1=O` it was 103%. Same read-out and setting: to `Brc1ccc(-c2nc3ccccc3s2)cc1` belongs 89.1%. `O=C(Nc1cccc(Cn2c(=O)[nH]c3ccc(Oc4ncccn4)cc3c2=O)c1)c1ccc(Cl)cc1`: the growth is 53.9%. On the same count and under the same terms, in the case of `Cc1ccc(S(=O)(=O)Nc2cccc(Cn3c(=O)[nH]c4ccc(Oc5ncccn5)cc4c3=O)c2)cc1` it was 34.7%; in that of `CC1(C)Oc2cc3oc(=O)ccc3cc2C[C@@H]1OCCOS(=O)(=O)c1ccc(C#N)cc1`, 87.1%; in that of `COC1NC(Cl)=C(C#N)C(C#N)(C#N)C1(C)C` (stereo not drawn), 98.9%.

On to `COc1ccccc1C(=O)Nc1cccc(-c2cc(=O)c3c(OC)c(OC)c(OC)cc3o2)c1`, for which the growth is 43.1%. On to `C=C(NC(=O)[C@H](C(C)C)N(C)c1cccc2[nH]ccc12)C(=O)OC`, for which the growth was 90.5%. On the same count and under the same terms, in the case of `Cc1nc2c(nnn2-c2ccccc2)c2nc(-c3ccccc3)oc(=O)c12` it was 97.2%. Same read-out and setting: in the case of `CCCCCCCCCC[N+](C)(C)C` it was 28.5%; in that of `CCOC(=O)c1ccc2n1CCCc1cnc(NC(C)=O)nc1-2`, 93.9%. Turning to `O=S(=O)(O)c1ccc2c(c1)Sc1cc(S(=O)(=O)O)ccc1O2`, the growth is 96%. In the case of `COc1cc(/C=C/C(=O)c2ccc(F)cc2)ccc1OCCCCOc1cc2c(cc1OC)C(=O)N1CCCC1C=N2` (stereo not drawn), the growth was -86% (active). For the molecule `COC(=O)C(C)[C@H]1CC[C@@H]2[C@]1(C)CC=C1[C@]23C=C[C@]2(C[C@@H](OC(C)=O)CC[C@]12C)C(C(=O)OC)C3C(=O)OC` (stereo partly drawn), the growth is 79.9%.

In the case of `COc1ccc2cnc(N)c(C#Cc3cc(C(=O)Nc4ccc(CN5CCN(C)CC5)c(C(F)(F)F)c4)cnc3C)c2c1`, the growth is 26.3%.
